Calls of active or inactive are those of the source. The calls were made as follows: active = hit-call score of the fitted dose curve at least 0.9, where 1 is the maximum; inactive = score below 0.9.

Assay [1] has as its target Transcription factor E2F1 (Homo sapiens) (UniProt Q01094). Kind of assay: ATG_E2F_CIS: Attagene CIS-FACTORIAL HepG2 Assay for human E2F Transcription Factor 1 (AID 2282935). The settings on record: HepG2 Attagene cis-reporter, E2F reporter RNA transcripts; actives raise or lower the signal. The gist of the method: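 First, HepG2 cells were transfected with reporter transcription units. Next, they were dosed for 24 h. Then RNA was isolated, converted to cDNA, PCR-amplified, FAM-labeled, HpaI-digested and analyzed by capillary electrophoresis.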

Assay [2] can be described thus: ATG_E_Box_CIS: Attagene CIS-FACTORIAL HepG2 Assay for human Enhancer Box (E-box) (AID 2282936). Particulars: HepG2 E-box cis-reporter transcription, actives raise or lower the signal. The gist of the method: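 Endogenous transcription factor activity was sensed in human HepG2 liver cells through transfected cis-promoter reporter units. After 24 h of dosing, total RNA was reverse-transcribed and reporter cDNA resolved by capillary electrophoresis.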

A short description of assay [3]: ATG_M_61_CIS: Attagene CIS-FACTORIAL HepG2 Assay for M61 Transcription Factor (Internal Marker) (AID 2282937). The settings on record: HepG2 Attagene CIS-FACTORIAL M61 internal marker reporter; actives raise or lower the signal. The gist of the method: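 Readout: fluorescent reporter mRNA fragments resolved by capillary electrophoresis after RT-PCR. Transiently transfected human HepG2 cells carried MRTU constructs reporting endogenous TF activity; 24 h chemical exposure; gain or loss of signal fitted relative to DMSO.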

Assay [4] can be described thus: ATG_EGR_CIS: Attagene CIS-FACTORIAL HepG2 Assay for human Early Growth Response 1 (EGR1) (AID 2282938). The settings on record: HepG2 Attagene CIS-FACTORIAL EGR reporter mRNA; actives raise or lower the signal. In outline:
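Read-out: fluorescent reporter-mRNA fragments resolved by capillary electrophoresis after RT-PCR, 24 h post-dose in transiently transfected HepG2. Endogenous transcription-factor activity reported via cis-element-regulated reporter units; gain or loss fitted relative to DMSO.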

Assay [5] in a line: ATG_M_19_CIS: Attagene CIS-FACTORIAL HepG2 Assay for M19 Transcription Factor (Internal Marker) (AID 2282939). The settings on record: HepG2 Attagene CIS-FACTORIAL M19 internal marker reporter; actives raise or lower the signal. The gist of the method:
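HepG2 cells transiently transfected with cis-regulated multiple reporter transcription units were dosed for 24 h; reporter mRNA was quantified by RT-PCR, 6-FAM primer-extension labelling, HpaI digestion and capillary electrophoresis, with bidirectional fitting against DMSO baseline.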

A short description of assay [6]: ATG_ERE_CIS: Attagene CIS-FACTORIAL HepG2 Assay for Estrogen Response Element (ERE) (AID 2282940). Particulars: HepG2 ERE cis-reporter, Attagene RNA transcript; actives raise or lower the signal. The gist of the method:
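HepG2 cells transiently transfected with cis-promoter-driven multiplexed reporter transcription units report endogenous TF activity. After 24 h compound exposure, reporter mRNA is quantified by RT-PCR with capillary electrophoresis fluorescence; bidirectional fitting versus DMSO baseline.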

Assay [7] in a line: ATG_Ets_CIS: Attagene CIS-FACTORIAL HepG2 Assay for human Erythroblast Transformation Specific (ETS) (AID 2282941). The settings on record: HepG2 ETS cis-reporter transcription, actives raise or lower the signal. The gist of the method: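 Cis-regulated reporter mRNA induction in HepG2 (transient transfection), 24 h exposure, RT-PCR plus capillary electrophoresis detection; DMSO serves as negative control and baseline.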

Assay [8] has as its target Hepatocyte nuclear factor 3-beta (Homo sapiens) (UniProt Q9Y261). Description: ATG_FoxA2_CIS: Attagene CIS-FACTORIAL HepG2 Assay for human Forkhead box A2 (FOXA2) (AID 2282942). The settings on record: HepG2 cis-reporter transcription factor activity, 24 h; actives raise or lower the signal. The gist of the method: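 Readout: fluorescent reporter transcripts resolved by capillary electrophoresis after RT-PCR. Transiently transfected HepG2, 24 h compound exposure, endogenous TF activity at cis promoter elements. Gain or loss of signal fitted relative to DMSO.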

A short description of assay [9]: ATG_FoxO_CIS: Attagene CIS-FACTORIAL HepG2 Assay for human Forkhead box O (FoxO) (AID 2282943). Particulars: HepG2 Attagene cis-reporter, FoxO element, mRNA; actives raise or lower the signal. The gist of the method: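 Values reflect reporter mRNA induction or loss in HepG2 cells 24 h post-dosing, fitted bidirectionally with DMSO as negative control and baseline. Detection used RT-PCR and fluorescence capillary electrophoresis.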

Assay [10] is described as follows: ATG_GATA_CIS: Attagene CIS-FACTORIAL HepG2 Assay for human GATA Binding Protein (AID 2282944). Particulars: HepG2 GATA cis-element reporter, Attagene multiplex mRNA; actives raise or lower the signal. In outline: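 HepG2 cells transiently transfected with multiplexed cis-element reporter units reflecting endogenous transcription factor activity; reporter mRNA measured after 24 h dosing by RT-PCR, 6-FAM labeling, HpaI digestion and capillary electrophoresis. Bidirectional fitting versus DMSO baseline.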

Assay [11] in a line: ATG_GLI_CIS: Attagene CIS-FACTORIAL HepG2 Assay for human Zinc Finger Protein GLI1 (AID 2282945). Particulars: HepG2, Attagene cis-factorial reporter mRNA, GLI element; actives raise or lower the signal. The gist of the method: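 HepG2 cells transiently transfected with cis-promoter multiplexed reporter units report endogenous transcription factor activity. After 24 h chemical exposure, reporter mRNA was quantified by RT-PCR, 6-FAM labelling, HpaI digestion and capillary electrophoresis, with bidirectional fitting against DMSO.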

The nature of assay [12]: ATG_GRE_CIS: Attagene CIS-FACTORIAL HepG2 Assay for human Glucocorticoid Response Elements (GRE) (AID 2282947). Particulars: HepG2 GRE cis-reporter, Attagene multiplex mRNA; actives raise or lower the signal. The gist of the method:
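Cells (HepG2) bearing transfected cis-promoter reporter transcription units were treated with chemical for 24 hours. Reporter mRNA was measured via RT-PCR with capillary electrophoresis, and activity was fitted in both directions relative to DMSO.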

A short description of assay [13]: ATG_ISRE_CIS: Attagene CIS-FACTORIAL HepG2 Assay for human Interferon Regulatory Factor 1 (IRF1) binding to an Interferon-Stimulated Response Element (ISRE) (AID 2282948). The settings on record: HepG2 ISRE cis-reporter (Attagene), mRNA transcription readout; actives raise or lower the signal. In outline: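 Multiplexed mRNA reporter readout in human liver HepG2 cells: cis-element-driven reporters transfected, compound added for 24 h, transcripts amplified, fluorescently labelled and sized by capillary electrophoresis; curve fitting bidirectional against DMSO.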

The nature of assay [14]: ATG_M_32_CIS: Attagene CIS-FACTORIAL HepG2 Assay for M32 Transcription Factor (Internal Marker) (AID 2282949).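 Also: background control marker of the multiplexed CIS panel rather than a real target.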 The settings on record: HepG2 Attagene cis-factorial M32 reporter, mRNA; actives raise or lower the signal. In outline: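 HepG2 human liver cells transiently transfected with cis-promoter-driven multiple reporter transcription units, dosed 24 h. Reporter mRNA quantified by RT-PCR, FAM-labelled primer extension, HpaI digest and capillary electrophoresis; bidirectional fit versus DMSO baseline.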

Assay [15] is described as follows: ATG_M_06_CIS: Attagene CIS-FACTORIAL HepG2 Assay for M06 Transcription Factor (Internal Marker) (AID 2282950). The settings on record: HepG2 Attagene CIS-FACTORIAL M06 internal marker reporter; actives raise or lower the signal. In outline:
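HepG2 cells transiently transfected with cis-regulated multiple reporter transcription units were exposed to chemical for 24 h; reporter mRNA was quantified by RT-PCR, 6-FAM primer labelling, HpaI digestion and capillary electrophoresis, fitted bidirectionally against DMSO.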

Assay [16] concerns the target Hypoxia-inducible factor 1-alpha (Homo sapiens) (UniProt Q16665). Description: ATG_HIF1a_CIS: Attagene CIS-FACTORIAL HepG2 Assay for human Hypoxia Inducible Factor 1 (HIF1A) (AID 2282951). The settings on record: HepG2 Attagene cis-factorial HIF1a reporter transcription; actives raise or lower the signal. The gist of the method: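 RT-PCR/capillary electrophoresis fluorescence readout of reporter transcripts from endogenous-TF-driven cis elements in transfected HepG2 cells, 24 h exposure; activity fitted in both directions against DMSO controls.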

The target in assay [17] is Hepatocyte nuclear factor 6 (Homo sapiens) (UniProt Q9UBC0). Description: ATG_HNF6_CIS: Attagene CIS-FACTORIAL HepG2 Assay for human Hepatocyte Nuclear Factor 6 (HNF6) (AID 2282952). Particulars: HepG2 Attagene cis-factorial HNF6 reporter transcription; actives raise or lower the signal. The gist of the method:
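Using cis-element reporters in HepG2 liver cells, the assay tracks endogenous factor-driven transcription 24 h post-dosing. Signal comes from 6-FAM-labelled, HpaI-digested RT-PCR fragments, with gain or loss scored against DMSO.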

Assay [18] addresses Heat shock factor protein 1 (Homo sapiens) (UniProt Q00613). Kind of assay: ATG_HSE_CIS: Attagene CIS-FACTORIAL HepG2 Assay for human Heat Shock Transcription Factor 1 (HSE) (AID 2282953). Particulars: HepG2 HSE cis-reporter, Attagene RNA transcription; actives raise or lower the signal. The gist of the method: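 HepG2 cells transiently transfected with multiple reporter transcription units under cis-regulatory promoter control, measuring endogenous transcription factor activity. After 24 h chemical exposure, reporter mRNA quantified by RT-PCR, fluorescent labelling, HpaI digestion and capillary electrophoresis; bidirectional fit versus DMSO.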

Assay [19] can be described thus: ATG_MRE_CIS: Attagene CIS-FACTORIAL HepG2 Assay for human Metal Responsive Element (MRE) (AID 2282954). Particulars: HepG2 MRE cis-reporter transcription, Attagene multiplex; actives raise or lower the signal. In outline: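 Cells were transfected with cis-promoter reporter transcription units, then dosed for 24 h. RNA was reverse-transcribed, amplified, fluorescently labelled and resolved by capillary electrophoresis, and activity was fitted in both directions relative to DMSO.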

The target in assay [20] is Bile acid receptor (Homo sapiens) (UniProt Q96RI1). Kind of assay: ATG_IR1_CIS: Attagene CIS-FACTORIAL HepG2 Assay for human Nuclear Receptor Subfamily 1 Group H Member 4 (NR1H4), IR1 submotif (AID 2282946). The settings on record: IR1 reporter transcription, actives raise or lower the signal. The gist of the method:
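Readout: reporter transcript levels by RT-PCR with fluorescent capillary electrophoresis, from HepG2 cells transiently transfected with multiplexed cis-regulated reporters and dosed 24 h. Gain- or loss-of-signal fitted versus DMSO negative control.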

Chain of Hepatocyte nuclear factor 3-beta (Homo sapiens) (Q9Y261 whole entry, looked up): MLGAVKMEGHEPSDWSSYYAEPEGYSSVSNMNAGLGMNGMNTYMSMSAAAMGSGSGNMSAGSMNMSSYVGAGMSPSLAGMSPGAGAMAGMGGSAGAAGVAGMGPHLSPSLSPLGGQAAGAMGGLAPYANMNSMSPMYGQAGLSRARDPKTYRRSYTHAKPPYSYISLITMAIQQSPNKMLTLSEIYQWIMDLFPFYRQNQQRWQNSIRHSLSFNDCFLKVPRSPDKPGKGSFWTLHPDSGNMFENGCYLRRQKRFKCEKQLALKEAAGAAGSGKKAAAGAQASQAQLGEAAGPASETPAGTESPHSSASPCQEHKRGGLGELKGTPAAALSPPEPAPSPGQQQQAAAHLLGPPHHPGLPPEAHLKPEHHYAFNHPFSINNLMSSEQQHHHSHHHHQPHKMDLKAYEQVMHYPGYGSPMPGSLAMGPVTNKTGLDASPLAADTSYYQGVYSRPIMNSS
Chain of Transcription factor E2F1 (Homo sapiens) (Q01094 whole entry, looked up): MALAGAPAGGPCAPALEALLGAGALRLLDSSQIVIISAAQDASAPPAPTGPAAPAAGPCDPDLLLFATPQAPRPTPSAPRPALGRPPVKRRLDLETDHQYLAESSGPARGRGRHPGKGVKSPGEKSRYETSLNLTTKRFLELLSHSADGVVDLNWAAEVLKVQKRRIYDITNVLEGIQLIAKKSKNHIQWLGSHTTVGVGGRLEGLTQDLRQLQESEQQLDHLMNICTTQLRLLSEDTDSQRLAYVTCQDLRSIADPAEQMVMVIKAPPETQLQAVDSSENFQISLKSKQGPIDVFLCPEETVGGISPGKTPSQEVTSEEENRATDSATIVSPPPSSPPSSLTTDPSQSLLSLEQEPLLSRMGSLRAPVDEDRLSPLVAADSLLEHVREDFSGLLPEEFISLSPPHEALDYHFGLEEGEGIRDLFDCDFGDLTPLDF
Chain of Hypoxia-inducible factor 1-alpha (Homo sapiens) (Q16665 whole entry, looked up): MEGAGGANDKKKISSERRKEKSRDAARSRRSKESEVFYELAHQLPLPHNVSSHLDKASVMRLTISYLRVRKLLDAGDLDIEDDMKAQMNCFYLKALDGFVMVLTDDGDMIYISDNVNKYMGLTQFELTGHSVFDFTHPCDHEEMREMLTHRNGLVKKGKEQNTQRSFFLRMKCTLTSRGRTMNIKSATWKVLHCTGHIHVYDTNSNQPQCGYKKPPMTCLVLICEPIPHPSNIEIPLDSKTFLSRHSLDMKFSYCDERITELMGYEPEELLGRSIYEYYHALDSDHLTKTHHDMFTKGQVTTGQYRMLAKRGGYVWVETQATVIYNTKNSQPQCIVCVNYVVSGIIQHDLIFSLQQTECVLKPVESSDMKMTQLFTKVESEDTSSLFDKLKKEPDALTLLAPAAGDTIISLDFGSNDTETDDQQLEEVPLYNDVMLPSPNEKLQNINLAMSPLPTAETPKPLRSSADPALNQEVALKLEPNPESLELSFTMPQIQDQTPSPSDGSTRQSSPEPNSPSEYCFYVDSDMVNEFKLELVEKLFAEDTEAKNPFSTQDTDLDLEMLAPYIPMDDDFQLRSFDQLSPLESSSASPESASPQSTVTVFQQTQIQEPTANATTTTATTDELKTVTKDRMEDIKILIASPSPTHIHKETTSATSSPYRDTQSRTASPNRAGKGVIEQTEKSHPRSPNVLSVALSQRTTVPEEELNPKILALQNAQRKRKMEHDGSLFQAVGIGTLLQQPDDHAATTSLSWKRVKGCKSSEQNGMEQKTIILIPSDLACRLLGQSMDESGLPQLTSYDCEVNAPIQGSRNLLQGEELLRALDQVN
Chain of Heat shock factor protein 1 (Homo sapiens) (Q00613 whole entry, looked up): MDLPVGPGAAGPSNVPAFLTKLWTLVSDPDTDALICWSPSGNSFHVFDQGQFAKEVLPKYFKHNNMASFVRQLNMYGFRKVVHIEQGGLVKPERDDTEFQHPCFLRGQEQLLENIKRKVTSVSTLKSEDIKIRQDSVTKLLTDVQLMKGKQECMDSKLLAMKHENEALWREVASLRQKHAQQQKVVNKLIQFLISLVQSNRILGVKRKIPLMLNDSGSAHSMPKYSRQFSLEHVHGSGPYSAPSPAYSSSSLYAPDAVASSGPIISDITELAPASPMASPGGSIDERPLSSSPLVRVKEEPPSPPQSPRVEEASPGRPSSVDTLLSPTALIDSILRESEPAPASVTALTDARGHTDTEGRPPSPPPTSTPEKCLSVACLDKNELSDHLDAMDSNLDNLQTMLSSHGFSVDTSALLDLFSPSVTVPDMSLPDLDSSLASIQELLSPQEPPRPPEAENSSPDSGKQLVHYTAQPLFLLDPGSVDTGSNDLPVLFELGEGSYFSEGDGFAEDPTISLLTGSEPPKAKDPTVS
Chain of Hepatocyte nuclear factor 6 (Homo sapiens) (Q9UBC0 whole entry, looked up, the tested form may be a part): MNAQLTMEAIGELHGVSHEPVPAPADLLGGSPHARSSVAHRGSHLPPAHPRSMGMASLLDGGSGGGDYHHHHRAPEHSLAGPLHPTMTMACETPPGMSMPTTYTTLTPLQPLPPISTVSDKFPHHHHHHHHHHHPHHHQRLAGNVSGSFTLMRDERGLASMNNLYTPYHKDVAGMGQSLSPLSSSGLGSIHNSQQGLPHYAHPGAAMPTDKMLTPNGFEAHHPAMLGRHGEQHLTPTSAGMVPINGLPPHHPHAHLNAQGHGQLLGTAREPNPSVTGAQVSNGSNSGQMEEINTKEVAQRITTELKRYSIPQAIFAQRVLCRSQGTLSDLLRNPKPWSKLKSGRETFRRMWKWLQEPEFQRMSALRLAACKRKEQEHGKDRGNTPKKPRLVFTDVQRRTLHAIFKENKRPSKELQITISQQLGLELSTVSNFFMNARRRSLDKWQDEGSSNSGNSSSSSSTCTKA
Chain of Bile acid receptor (Homo sapiens) (Q96RI1 whole entry, looked up): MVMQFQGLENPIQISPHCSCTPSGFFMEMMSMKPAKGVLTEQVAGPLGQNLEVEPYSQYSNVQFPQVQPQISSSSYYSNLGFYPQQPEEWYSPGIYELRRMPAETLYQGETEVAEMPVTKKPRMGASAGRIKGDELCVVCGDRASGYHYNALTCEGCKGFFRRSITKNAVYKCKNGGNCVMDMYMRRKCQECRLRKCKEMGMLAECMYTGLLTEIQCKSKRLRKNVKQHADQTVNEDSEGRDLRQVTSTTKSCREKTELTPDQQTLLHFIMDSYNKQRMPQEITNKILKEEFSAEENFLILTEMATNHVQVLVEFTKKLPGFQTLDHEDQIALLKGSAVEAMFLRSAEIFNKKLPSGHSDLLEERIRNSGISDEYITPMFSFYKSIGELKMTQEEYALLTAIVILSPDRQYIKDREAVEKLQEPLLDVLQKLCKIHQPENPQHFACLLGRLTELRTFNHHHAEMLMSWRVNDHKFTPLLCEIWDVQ

As for `CCOP(=S)(OCC)Oc1nc(Cl)n(C(C)C)n1`, the molecule was classed as inactive in [1], in assay [2], in assay [3], in assay [4], in [5] and in [7]. Further, the molecule was classed as inactive in assay [8], in assay [9], in assay [10], in assay [11], in assay [12] and in [13]. Besides, the molecule was classed as inactive in assay [14], in [15], in [16], in [17], in assay [18] and in assay [19]. For the same molecule, the concentration at half-maximal activity (AC50) in [6] is 50 µM (active).
As for `Cc1cc(C)nc(Nc2ccccc2)n1`, the call in assay [1], in [2], in [3], in assay [5], in assay [6] and in assay [7] was inactive. Besides, the call in [8], in assay [9], in assay [10], in assay [11], in [13] and in assay [14] was inactive. In addition, the molecule was called inactive in assay [15], in [16], in [17] and in [19]. In addition, the concentration at half-maximal activity (AC50) in [4] is 50 µM (active).
Turning to `CCNC(=O)NC(=O)C(C#N)=NOC`, the molecule was called inactive in assay [1], in assay [2], in assay [3], in assay [4], in assay [5] and in assay [7]. Further, the outcome in [8], in assay [9], in assay [10], in assay [11], in [20] and in assay [13] was inactive. Besides, the outcome in [14], in assay [15], in assay [16], in assay [17] and in [18] was inactive. For the same molecule, the AC50 in assay [6] was 50 µM (active).
On to `O=P(O)(O)CCCl`, for which the call in assay [1], in [2], in assay [3], in [4], in assay [5] and in assay [6] was inactive. In addition, the molecule was called inactive in assay [7], in [8], in assay [9], in assay [10], in assay [11] and in assay [20]. Besides, the result in assay [13], in assay [14], in [15], in assay [16], in assay [17] and in [18] was inactive. Besides, the outcome in assay [19] was inactive.
For `C=CCOC(=O)C(C)(C)OC(=O)c1cc(-n2c(=O)cc(C(F)(F)F)n(C)c2=O)ccc1Cl`, the molecule was called inactive in assay [1], in assay [2], in [3], in [4], in assay [5] and in [6]. In addition, the result in assay [7], in [8], in assay [9], in assay [10], in assay [11] and in [13] was inactive. The molecule was classed as inactive in assay [14], in [15], in assay [16], in assay [17], in assay [18] and in [19].
With `N#Cc1c(Cl)cccc1Cl`, the molecule was classed as inactive in [1], in [2], in assay [3], in assay [4], in assay [5] and in assay [6]. For the same molecule, the molecule was classed as inactive in [7], in assay [8], in assay [9], in assay [10], in [11] and in [13]. Also, the call in assay [14], in assay [15], in assay [16], in assay [17] and in assay [18] was inactive.
In the case of `Cc1cnc(C2=NC(C)(C(C)C)C(=O)N2)c(C(=O)O)c1` (centres undefined), the outcome in assay [1], in assay [2], in [3], in assay [4], in assay [5] and in assay [6] was inactive. The call in [7], in assay [8], in [9], in [10], in [11] and in [13] was inactive. The result in assay [14], in assay [15], in [16] and in assay [17] was inactive.

The term AC50 denotes the concentration giving half of the maximal activity seen.

For the origin of these results see PubChem BioAssay (EPA / NIEHS).
